IL1B secr inh: inhibitors of inflammasome signaling (IL-1 beta secretion) | THP-1 LPS/ATP IL-1B secretion, AlphaLISA, 16 h; hits give low values | activity change, % at 57.5 µM | 360,000 compounds, 4.7% hits | AID 743279; in the data active means activity change below about -50%; inconclusive means mostly about -30% to -49%; further: on the % scale 0 is the no-effect control and ±100 the full control effect
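Secreted IL-1B measured by AlphaLISA bead assay after 16 h compound exposure of THP-1 cells; compounds (final up to 57.5 uM) added 1 h before LPS (250 ng/mL) and ATP (1.25 mM) stimulation; lower signal means less secretion.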
HT1080NT lethal: kills 2HG-producing HT-1080-NT fibrosarcoma cells; HT-1080-NT fibrosarcoma viability, CellTiter-Glo ATP luminescence, 48 h; Potency, µM (top dose mostly 46.1 µM), without a hit: top-dose activity, negative = less viability, usual class: cytotoxic; 360,000 compounds, 1.6% hits;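 further: NT is the 2HG producing partner of a matched IDH1 knockdown line; potency means the concentration at half of the fitted maximal effect; 0% = DMSO-treated cells and -100% = media-only wells without cells; nearly all actives have a fitted effect of over 55% in size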
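Viability by CellTiter-Glo luminescence after 48 h compound exposure at 37C of HT-1080-NT cells (750/well, RPMI, 5% FBS). % activity scaled between DMSO wells and medium-only wells, then curve-fitted and categorized by curve class.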
HT1080 IDH1KD tx: kills HT-1080 cells with IDH1 knockdown; HT-1080 IDH1 knockdown viability, ATP luminescence, 48 h; Potency, µM (series often up to 46.1 µM), without a hit: at the highest dose activity, negative = toxicity, hits mostly cytotoxic; 360,000 compounds, 2% hits; AID 686971;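 further: potency means the concentration at half of the fitted maximal effect; 0% = DMSO wells and -100% = cell-free medium wells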
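After a 2 h attachment period, IDH1KD HT-1080 cells took pin-transferred compound for 48 h at 37 °C; ATP-based luminescence after 10 min room-temperature reagent incubation reported viability.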
Giardia killer: kills Giardia lamblia | 340,000 compounds, 0.15% hits | Giardia lamblia trophozoite viability | activity change, % at 7.66 µM, hits read low; in the data active means activity change below about -80%; inconclusive means between about -30% and that limit;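 further: parasites exposed to compound for two days anaerobically before the ATP read; on the % scale 0 is the no-effect control and ±100 the full control effect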
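Luminescent ATP signal served as the viability read-out, measured 15-30 min after adding ATP detection reagent to trophozoites that had been incubated with compounds for 48 hrs at 37 deg C anaerobically at 100 cells/well.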
HepG2 tox-1: kills HepG2 cells in TGF-b inhibitor counter-screen; HepG2 CAGA-GFP viability, ATP luminescence, 18 h; Potency, µM (top dose mostly 46.1 µM), inactives show at the top dose activity change, negative = cytotoxicity, actives largely listed as cytotoxic; 410,000 compounds, 0.76% hits; further: potency means the concentration at half of the fitted maximal effect
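CellTiter-Glo luminescence gave cytotoxicity after 18 hours at 37 degrees C. The cells were HepG2 CAGA-GFP in 1% FBS DMEM, stimulated with 500 pg/mL TGF-beta after compound addition. %Activity was normalised to no-cell wells (complete cell-killing) and DMSO (no toxicity), and curves were fitted and classified.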
TGFb SMAD3 inh: TGF-b pathway inhibition | 410,000 compounds, 1.2% hits | Potency, µM (series often up to 46.1 µM), for inactives: at the top dose activity, negative = inhibition, actives largely listed as inhibitors | HepG2 CAGA-GFP TGF-b/SMAD3 reporter, GFP fluorescence, 18 h; TGF-beta stimulated, 500 pg/mL final; further: potency means the concentration at half of the fitted maximal effect; on the % scale 0 is the no-effect control and ±100 the full control effect; nearly all actives have a fitted effect of over 65% in size
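Read-out: total well GFP (ex488/em500-530) summed from mean per-cell fluorescence. Cells: HEPG2 CAGA-GFP, 1% FBS DMEM, 18 h at 37 degrees C with 500 pg/mL final TGF-beta. Unstimulated wells served as the full-inhibition control; stimulated DMSO wells = 0%.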
TGFb confirm: TGF-b pathway inhibition, cherry-pick retest | shares compounds with TGFb SMAD3 inh | 1,600 compounds, 63% hits | Potency, µM (series often up to 46.1 µM), inactives show at the top dose activity, negative = inhibition, usual class: inhibitors | AID 720534 | HepG2 CAGA-GFP TGF-b reporter, GFP fluorescence, 18 h; cells stimulated with TGF-beta, 500 pg/mL; further: potency means the concentration at half of the fitted maximal effect; on the % scale 0 is the no-effect control and ±100 the full control effect; nearly all actives have a fitted effect of over 65% in size
HepG2 tox-2: toxic to HepG2 cells in TGF-b counterscreen; shares compounds with TGFb SMAD3 inh; HepG2 CAGA-GFP viability, ATP luminescence, 18 h; cells stimulated with TGF-beta, 500 pg/mL; Potency, µM (doses to about 46.1 µM), without a hit: at the highest dose activity, negative = cytotoxicity, usual class: inhibitors; 1,600 compounds, 27% hits; AID 720535; further: potency means the concentration at half of the fitted maximal effect; on the % scale 0 is the no-effect control and ±100 the full control effect; nearly all actives have a fitted effect of over 70% in size
CCL64 TGFb inh: TGF-b inhibition, CCL64 orthogonal assay; 1,600 compounds, 41% hits; CCL64 CAGA-GFP reporter, TGF-b stimulated, GFP fluorescence, 18 h; shares compounds with TGFb SMAD3 inh; Potency, µM (titrated, usually from 46.1 µM), for the others: at the highest dose activity, negative = inhibition, hits mostly inhibitors; AID 720536; further: potency means the concentration at half of the fitted maximal effect; nearly all actives have a fitted effect of over 65% in size
COP TGFb inh: TGF-b inhibition validated with COP promoter. shares compounds with TGFb SMAD3 inh. HepG2 COP-GFP TGF-b reporter, GFP fluorescence, 18 h; cells stimulated by added recombinant TGF-beta. Potency, µM (doses to about 46.1 µM), for inactives: at the highest dose activity, negative = inhibition, most hits filed as inhibitors. 1,600 compounds, 3% hits. AID 720537; further: potency means the concentration at half of the fitted maximal effect; nearly all actives have a fitted effect of over 70% in size
Active calls of the source: *; u = inconclusive; x = no result shown; ! = a repeat was not active. The list is not random: actives were taken first. Their share in the collection is about 6.5%. Unless noted, the call rests on the fitted dose curve; in most records, active means well fitted curve in the direction sought with a large enough effect; inconclusive means small, poorly fitted or top-dose-only effect, or another doubt; inactive means no such curve, though single readings can be large; an effect the other way counts as inactive or inconclusive.

SMILES | IL1B secr inh | HT1080NT lethal | HT1080 IDH1KD tx | Giardia killer | HepG2 tox-1 | TGFb SMAD3 inh | TGFb confirm | HepG2 tox-2 | CCL64 TGFb inh | COP TGFb inh
CCS(=O)(=O)c1ncc(Cl)c(C(=O)Nc2ccc(S(=O)(=O)N(C)c3ccccc3)cc2)n1 | -103* | 2.6µM* | 3.7µM* | 2 | 4.5µM*! | 3.5µM* | 4.6µM* | 4.1µM* | 1.6µM* | 7.3µM*
CC(=O)Nc1ccc(-c2ccnc3c2CC(C(=O)Nc2ccc(Cl)c(C(F)(F)F)c2)O3)cc1 (stereo unspecified) | u | u | u | x | -20% | 14µM* | 8.2µM* | u | 23µM* | 59%
COc1ccc(/C=N/Nc2nc(-c3ccc(C)cc3)c(NC(C)=O)s2)cc1OC | 12 | 15% | 3% | 10 | 19% | 2% | x | x | x | x
Cc1cccc(CS(=O)(=O)c2ncc(Cl)c(C(=O)Nc3c(C)cccc3C)n2)c1 | -66* | u | 15µM* | -17 | 10µM* | 6.3µM* | 4.6µM* | 9.2µM* | 4.6µM* | u
CCc1ccc(CN(C)C(=O)c2cc(COc3cccc4cnccc34)on2)cc1 | -6 | u | 15µM* | -3 | -38% | 10µM* | u | u | u | 29%
C=CCn1c(C)cc(-c2csc(N)n2)c1C | -13 | 0% | 2% | 14 | 0% | -7% | x | x | x | x
COc1cc(C=O)ccc1OC(=O)c1ccncc1 | 8 | 12% | 0% | -15 | -2% | -8% | x | x | x | x
O=C(Nc1ccc(F)c(Cl)c1)C1Cc2c(-c3ccc(Cl)cc3)ccnc2O1 (stereo unspecified) | -16 | u | u | x | -19% | 16µM* | 10µM* | u | 18µM* | 82%
CC(Oc1ccc(Cl)cc1Cl)C(=O)NC1=NN(c2ccccc2)C(=O)C1 (stereo unspecified) | 1 | -29% | u | -24 | -28% | 18µM* | u | u | u | 61%
COc1ccc(C=NNc2nc3ccccc3s2)cc1 | -18 | -16% | -14% | u | -27% | -2% | x | x | x | x
Oc1cccc(Nc2nc(-c3ccccc3Cl)nc3ccccc23)c1 | u | u | u | 2 | -8% | -20% | u | -15% | u | 32%
Fc1ccc(CNc2nc(-c3ccccc3)nc3ccccc23)cc1 | -62* | u | -18% | -10 | 2% | 18µM* | u | u | u | 33%
COc1ccc(-c2csc(Nc3ccc(Oc4ccccc4)cc3)n2)cc1 | 0 | u | 13µM* | x | -16% | 11µM* | 7.3µM* | -14% | 7% | 5%
Cc1ccc(NC(=O)Cc2ccccc2F)cc1S(=O)(=O)N1CCCCCC1 | -4 | 0% | -24% | 11 | -30% | 11µM* | 8.2µM* | u | -23% | 16%
Cc1ccc(C2=CSC3=NNC4(CCCCC4)NN23)cc1 | 0 | -6% | -16% | 2 | -35% | -22% | x | x | x | x
COc1ccc(C(=O)Oc2cccc3cccnc23)cc1[N+](=O)[O-] | -13 | 10% | 16µM* | -14 | 5.6µM* | 6.3µM* | 3% | 0% | 16% | 5%
Cc1cccc(C(=O)NC(=O)Nc2c(C)cc(C)nc2C)c1 | 12 | 0% | -7% | 0 | -13% | 1% | x | x | x | x
O=C(Nc1ccc(F)cc1)c1nc(S(=O)(=O)Cc2ccccc2)ncc1Cl | -95* | 23µM* | 15µM* | -2 | 7.1µM* | 5µM* | 3.3µM* | 15µM* | 2.6µM* | u
Cc1ccc(-c2csc(NC(=O)CCNC(=O)c3ccco3)n2)cc1 | 9 | -20% | -18% | -17 | 1% | 2% | x | x | x | x
COc1ccc(NC(=O)CC2C(=O)N(Cc3ccccc3)C(=S)N2CCN2CCOCC2)cc1 (stereo unspecified) | -9 | -13% | -13% | -19 | -11% | -7% | x | x | x | x
O=C(Nc1cccc(NC(=O)c2ccccc2Cl)c1)c1ccc([N+](=O)[O-])o1 | -106* | u | 9.2µM* | -103* | -89% | 3.5µM* | 1.3µM* | 6.5µM* | 8.2µM* | u
CCN(CC)S(=O)(=O)c1ccc(C)c(C)c1 | 6 | 6% | 16% | -2 | -24% | -25% | x | x | x | x
CC1CCN(S(=O)(=O)c2ccc(NC(=O)c3ccccc3F)cc2)CC1 | -14 | -2% | -52% | 1 | -38% | -5% | x | x | x | x
CCCCn1nnnc1C(c1ccccc1OC(F)(F)F)N1CCN(C/C=C/c2ccccc2)CC1 (stereo unspecified) | u | u | u | x | -16% | 13µM* | 18µM* | -19% | u | 21%
COc1ccc([C@H]2CC(=O)C=C(c3cccc(Br)c3)C2)cc1OC | -14 | -28% | -29% | 2 | 12% | 4.5µM* | u | -28% | u | 28%
SMILES | IL1B secr inh | HT1080NT lethal | HT1080 IDH1KD tx | Giardia killer | HepG2 tox-1 | TGFb SMAD3 inh | TGFb confirm | HepG2 tox-2 | CCL64 TGFb inh | COP TGFb inh
O=C(Cn1cnc2onc(-c3ccc(F)cc3)c2c1=O)N1CCN(c2ccc(F)cc2)CC1 | x | x | x | x | -25% | -29% | x | x | x | x
Nc1nc(NC(=O)/C=C\C(=O)O)nn1-c1ccccc1 | -1 | 23% | 2% | -2 | -25% | 8% | x | x | x | x
O=C(Cc1cccc(NC(=O)C2CCCN(C(=O)C3CCCCC3)C2)c1)Nc1cccc(C(=O)N2CCCC2)c1 (stereo unspecified) | 0 | 0% | 2% | -15 | -16% | u | u | -8% | -24% | -5%
O=C(O)c1cc(-c2ccc(-c3c(-c4ccc5c(c4)OCO5)noc3-c3ccsc3)cc2)nc2ccccc12 | -7 | 15% | -5% | -7 | -23% | u | 16µM* | u | 18µM* | 71%
COc1ccc(CN2CCN(C(=O)c3cccc4ccccc34)CC2)cc1OC | -15 | -1% | 1% | 15 | 11% | 16% | x | x | x | x
COc1cccc(NC(=S)N2CCCC2)c1 | 8 | 17% | 21% | 0 | 0% | -9% | x | x | x | x

Bioassay records (PubChem BioAssay)
